From PubChem BioAssay AID1159580 (chemical genetic matrix, 2015)
Values joined by “and” are separate entries in the source; they are usually repeats but may differ in a detail not shown here. Identical values can stand only once. Hit rate of the full screen: of about 5,500 compounds, about 2,000 (36%) were called active. Roughly 18% stayed inconclusive and do not appear here. No stated cut-off is given here; in the data, active means normalized growth mostly below about 0.91 (no sharp cut-off); inconclusive means no clear call, values can overlap the other calls; inactive means mostly above about 0.92. The list shows a part of the results.

Test: chemical genetic growth profiling, strain panel (AID 1159580);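 further: tested at 20 µM; growth read once vehicle control cultures reached saturation at 30 °C; 1 = growth at the plate median or of vehicle wells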
Conditions: growth OD

Measured: normalized growth

Cn1c(=O)[nH]c2ncn(C)c2c1=O
inactive: S. cerevisiae deletion strains, locus YNL071W, strain lat1, stronger effect = lower value 0.974 | S. cerevisiae deletion strains, locus YNL128W, strain TEP1, stronger effect = lower value 1.02 | S. cerevisiae deletion strains, locus YNL153C, strain GIM3, stronger effect = lower value 1.01 and 0.984 | S. cerevisiae deletion strains, locus YNL175C, strain NOP13, stronger effect = lower value 0.997 | S. cerevisiae deletion strains, locus YNL197C, strain WHI3, stronger effect = lower value 0.995 | S. cerevisiae deletion strains, locus YNL209W, strain ssb2, stronger effect = lower value 0.99 | S. cerevisiae deletion strains, locus YNL224C, strain SQS1, stronger effect = lower value 0.99 | S. cerevisiae deletion strains, locus YNL233W, strain BNI4, stronger effect = lower value 1.01 | S. cerevisiae deletion strains, locus YNL250W, strain rad50, stronger effect = lower value 0.994 | S. cerevisiae deletion strains, locus YNL271C, strain bni1, stronger effect = lower value 0.993 | S. cerevisiae deletion strains, locus YNL298W, strain CLA4, stronger effect = lower value 1 | S. cerevisiae deletion strains, locus YNL307C, strain MCK1, stronger effect = lower value 1.01 | S. cerevisiae deletion strains, locus YNL322C, strain KRE1 (second series), stronger effect = lower value 0.989 | S. cerevisiae deletion strains, locus YNL322C, strain KRE1, stronger effect = lower value 1 and 1.01 | S. cerevisiae deletion strains, locus YNR049C, strain mso1, stronger effect = lower value 0.974 | S. cerevisiae deletion strains, locus YNR052C, strain pop2, stronger effect = lower value 0.992 | S. cerevisiae deletion strains, locus YOL006C, strain TOP1, stronger effect = lower value 1.04 | S. cerevisiae deletion strains, locus YOL012C, strain htz1 0.946 | S. cerevisiae deletion strains, locus YOL147C, strain pex11, stronger effect = lower value 0.988 | S. cerevisiae deletion strains, locus YOR001W, strain rrp6, stronger effect = lower value 0.925 | S. cerevisiae deletion strains, locus YOR061W, strain CKA2, stronger effect = lower value 1.01 | S. cerevisiae deletion strains, locus YOR069W, strain VPS5, stronger effect = lower value 1.01 | S. cerevisiae deletion strains, locus YOR070C, strain gyp1, stronger effect = lower value 0.985 | S. cerevisiae deletion strains, locus YOR080W, strain dia2, stronger effect = lower value 0.977 | S. cerevisiae deletion strains, locus YOR083W, strain WHI5 (second series), stronger effect = lower value 1.02 | S. cerevisiae deletion strains, locus YOR083W, strain WHI5, stronger effect = lower value 1.03 | S. cerevisiae deletion strains, locus YOR106W, strain vam3, stronger effect = lower value 1.01 | S. cerevisiae deletion strains, locus YOR136W, strain idh2, stronger effect = lower value 0.995 | S. cerevisiae deletion strains, locus YOR144C, strain elg1, stronger effect = lower value 0.98 | S. cerevisiae deletion strains, locus YOR184W, strain ser1, stronger effect = lower value 0.991 | S. cerevisiae deletion strains, locus YOR265W, strain rbl2, stronger effect = lower value 0.974 | S. cerevisiae deletion strains, locus YOR270C, strain vph1, stronger effect = lower value 0.971 | S. cerevisiae deletion strains, locus YOR290C, strain snf2, stronger effect = lower value 1.01 | S. cerevisiae deletion strains, locus YOR316C, strain cot1, stronger effect = lower value 0.987 | S. cerevisiae deletion strains, locus YPL051W, strain arl3, stronger effect = lower value 0.982 | S. cerevisiae deletion strains, locus YPL055C, strain LGE1, stronger effect = lower value 1.04 | S. cerevisiae deletion strains, locus YPL078C, strain atp4, stronger effect = lower value 1.01 | S. cerevisiae deletion strains, locus YPL106C, strain sse1, stronger effect = lower value 0.984 | S. cerevisiae deletion strains, locus YPL240C, strain hsp82, stronger effect = lower value 0.971 | S. cerevisiae deletion strains, locus YPL241C, strain CIN2, stronger effect = lower value 1.01 | S. cerevisiae deletion strains, locus YPR119W, strain clb2, stronger effect = lower value 0.983 | S. cerevisiae deletion strains, locus YPR141C, strain kar3, stronger effect = lower value 0.987 | S. cerevisiae deletion strains, locus YPR163C, strain tif3, stronger effect = lower value 0.977 | S. cerevisiae deletion strains, locus YPR167C, strain met16, stronger effect = lower value 0.994 | S. cerevisiae deletion strains, strain wtn01, stronger effect = lower value 0.992 | S. cerevisiae strains, strain wild type, stronger effect = lower value 1
active: S. cerevisiae deletion strains, locus YNL248C, strain rpa49, stronger effect = lower value 0.874
